# Assay results: PubChem BioAssay (Tox21)
# Results filed as inconclusive are left out. Active and inactive are the calls of the source. The call rests on the fitted dose curve; in most records, active means well fitted activation curve with a large enough effect; inconclusive means small, poorly fitted or top-dose-only effect; inactive means flat fitted curve, though single readings scatter.
# Test: qHTS assay to identify small molecule phospholipidosis (PLD) inducers (AID 1259344)
# Details: HepG2 phospholipidosis, LipidTOX Red imaging, 24 h; series mostly up to 38.3 µM; PLD induction: at the top concentration
# How it was run: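 Phospholipid accumulation was scored by imaging: fixed, Hoechst-counterstained HepG2 cells stained with LipidTOX Red after 24 h compound exposure at 37 C. Read-outs were pit count and pit intensity per well or per cell, with amiodarone and DMSO controls.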
# On the % scale 0 is the no-effect control and ±100 the full control effect.
row,SMILES,PLD induction
1,CO/N=C(\C(=O)N[C@@H]1C(=O)N2C(C(=O)[O-])=C(C[n+]3cccc4c3CCC4)CS[C@H]12)c1csc(N)n1,-0.257% (inactive)
2,O=S(=O)(O)CC(S)CS (stereo not drawn),0.379% (inactive)
3,O=C(O)COc1ccccc1/C=N/NC(=O)c1ccncc1,0.132% (inactive)
